Experimental data taken from PubChem BioAssay (NCATS).
Inconclusive results are not listed. Activity calls are given as the source filed them. The call rests on the fitted dose curve; in most records, active means well fitted inhibition curve with a large enough effect; inconclusive means small, poorly fitted or top-dose-only effect; inactive means flat fitted curve, though single readings scatter.

How the values were obtained:
[1] = biological target: Luciferin 4-monooxygenase (Photinus pyralis) (UniProt P08659); test: Biochemical firefly luciferase enzyme assay for NPC (AID 624030);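 further: purified P. pyralis luciferase at 10 nM with luciferin and ATP substrate; nearly all actives have a fitted effect of over 70% in size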
Method in brief: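 Direct inhibition of firefly luciferase enzyme (10 nM final, 50 mM Tris Acetate) assessed by luminescence within 5 minutes. Percent activity scaled between DMSO and PTC124 positive control, with concentration-effect curves classified by fit quality and response.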

CP266 = test: qHTS profiling for inhibitors of Plasmodium falciparum proliferation (AID 504749); further: nearly all actives have a fitted effect of over 60% in size; conditions: P. falciparum in erythrocytes, SYBR Green DNA, 72 h; series mostly up to 28.7 µM
Method in brief: (§1)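 Three-day growth assay of blood-stage parasites in erythrocytes (0.3% parasitemia, 2.5% hematocrit) at 37 C, 5% CO2, quantified by SYBR Green DNA staining after overnight detergent lysis.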

CP268 = test: as above; conditions: P. falciparum in erythrocytes, SYBR Green DNA, 72 h; series mostly up to 28.7 µM
Method in brief: as §1

CP269 = test: as above; conditions: P. falciparum in erythrocytes, SYBR Green DNA, 72 h; series mostly up to 28.7 µM
Method in brief: as §1

CP297 = test: as above; conditions: P. falciparum in erythrocytes, SYBR Green DNA, 72 h; series mostly up to 28.7 µM
Method in brief: as §1

CP305 = test: as above; conditions: P. falciparum in erythrocytes, SYBR Green DNA, 72 h; series mostly up to 28.7 µM
Method in brief: as §1

CP325 = test: as above; conditions: P. falciparum in erythrocytes, SYBR Green DNA, 72 h; series mostly up to 28.7 µM
Method in brief: as §1

CP329 = test: as above; conditions: P. falciparum in erythrocytes, SYBR Green DNA, 72 h; series mostly up to 28.7 µM
Method in brief: as §1

CP335 = test: as above; conditions: P. falciparum in erythrocytes, SYBR Green DNA, 72 h; series mostly up to 28.7 µM
Method in brief: as §1

DIV14 = test: as above; conditions: P. falciparum in erythrocytes, SYBR Green DNA, 72 h; series mostly up to 28.7 µM
Method in brief: as §1

ECU = test: as above; conditions: P. falciparum in erythrocytes, SYBR Green DNA, 72 h; series mostly up to 28.7 µM
Method in brief: as §1

GB4 = test: as above; conditions: P. falciparum in erythrocytes, SYBR Green DNA, 72 h; series mostly up to 28.7 µM
Method in brief: as §1

JCK = test: as above; conditions: P. falciparum in erythrocytes, SYBR Green DNA, 72 h; series mostly up to 28.7 µM
Method in brief: as §1

P93_24 = test: as above; conditions: P. falciparum in erythrocytes, SYBR Green DNA, 72 h; series mostly up to 28.7 µM
Method in brief: as §1

PAD = test: as above; conditions: P. falciparum in erythrocytes, SYBR Green DNA, 72 h; series mostly up to 28.7 µM
Method in brief: as §1

PC15 = test: as above; conditions: P. falciparum in erythrocytes, SYBR Green DNA, 72 h; series mostly up to 28.7 µM
Method in brief: as §1

PC26 = test: as above; conditions: P. falciparum in erythrocytes, SYBR Green DNA, 72 h; series mostly up to 28.7 µM
Method in brief: as §1

PC49 = test: as above; conditions: P. falciparum in erythrocytes, SYBR Green DNA, 72 h; series mostly up to 28.7 µM
Method in brief: as §1

TAB109 = test: as above; conditions: P. falciparum in erythrocytes, SYBR Green DNA, 72 h; series mostly up to 28.7 µM
Method in brief: as §1

TAB113 = test: as above; conditions: P. falciparum in erythrocytes, SYBR Green DNA, 72 h; series mostly up to 28.7 µM
Method in brief: as §1

Measured: Potency

Luciferin 4-monooxygenase (Photinus pyralis), sequence (P08659 whole entry, looked up): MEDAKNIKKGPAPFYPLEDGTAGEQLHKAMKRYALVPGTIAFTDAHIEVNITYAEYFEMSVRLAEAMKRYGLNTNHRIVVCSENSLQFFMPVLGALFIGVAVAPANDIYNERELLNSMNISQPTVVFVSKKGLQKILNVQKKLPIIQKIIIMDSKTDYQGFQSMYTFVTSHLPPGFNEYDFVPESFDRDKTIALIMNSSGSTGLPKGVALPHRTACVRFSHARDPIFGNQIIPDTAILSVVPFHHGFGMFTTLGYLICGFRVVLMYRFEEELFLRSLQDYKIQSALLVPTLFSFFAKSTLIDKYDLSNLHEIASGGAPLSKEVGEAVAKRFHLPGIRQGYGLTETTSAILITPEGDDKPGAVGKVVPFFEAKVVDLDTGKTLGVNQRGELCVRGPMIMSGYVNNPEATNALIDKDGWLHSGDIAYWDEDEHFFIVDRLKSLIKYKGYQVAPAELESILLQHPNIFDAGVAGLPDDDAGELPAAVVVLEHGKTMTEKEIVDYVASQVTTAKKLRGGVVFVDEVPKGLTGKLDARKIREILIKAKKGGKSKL

CCN1CCN(C(=O)NC(C(=O)NC2C(=O)N3C(C(=O)O)=C(CSc4nnnn4C)CSC23)c2ccc(O)cc2)C(=O)C1=O (centres undefined)
inactive: all assays above

CCCCC/C(C=O)=C/c1ccccc1
inactive: all assays above

CCN(CC)C(=O)Nc1ccc(OC[C@H](O)CNC(C)(C)C)c(C(C)=O)c1
inactive: all assays above

C/C1=C2/[N-]C(C(CC(N)=O)[C@@]2(C)CCC(=O)NCC(C)OP(=O)([O-])O[C@H]2[C@@H](O)[C@@H](n3cnc4cc(C)c(C)cc43)O[C@@H]2CO)[C@]2(C)N=C(/C(C)=C3N=C(/C=C4N=C1C(CCC(N)=O)C\4(C)C)[C@@H](CCC(N)=O)[C@]\3(C)CC(N)=O)[C@@H](CCC(N)=O)[C@]2(C)CC(N)=O.CC(=O)O.[Co] (some centres undefined)
not listed: [1]
inactive: all other assays above

CCCCCCCCCCCC(=O)OCC(O)C1OCC(O)C1O (centres undefined)
inactive: all assays above

CCCC[C@H](O)c1ccccc1
inactive: all assays above
